Data: the supplement of paper PMC6555819

Assays:
Experiment in all cases: PBM binding z-score (relative to random genomic background probes); higher = stronger binding; sequences stand for … in GC…GCGATTGACAGCGTAGAATGAAGG
[1] = test system: PPARg:RXRa DBDmut IVT, anti-RXR (DBD mutation: RXRa K156A/R161A, NR concentration 270 nM, RXRa partner concentration 90 nM)
How it was run: (§1)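 Custom Agilent 4×180K protein-binding microarrays carried double-stranded probes, each with a 34-nt variable region. These regions held direct-repeat seeds, single-nucleotide variants, half-site ablations and random human genomic background sequences. Ligand-free nuclear receptor dimers were incubated on the arrays for 1 h, antibodies against each partner (one per run) detected binding, and scanned fluorescence was regression-normalized. Binding z-scores take the random background probes as reference.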

[2] = test system: PPARg:RXRa IVT, anti-PPARg (NR concentration 270 nM, RXRa partner concentration 90 nM)
How it was run: as §1

[3] = test system: PPARg DBDmut:RXRa IVT, anti-PPARg (DBD mutation: PPARg1 K132A/R137A, NR concentration 270 nM, RXRa partner concentration 90 nM)
How it was run: as §1

[4] = test system: PPARg DBDmut IVT, anti-PPARg (DBD mutation: PPARg1 K132A/R137A, NR concentration 270 nM)
How it was run: as §1

[5] = test system: PPARg homodimer (NR concentration 180 nM)
How it was run: as §1

[6] = test system: PXR:RXRa (NR concentration 270 nM, RXRa partner concentration 90 nM)
How it was run: as §1

[7] = test system: PXR homodimer (NR concentration 270 nM)
How it was run: as §1

[8] = test system: RARa:RXR (NR concentration 270 nM, RXRa partner concentration 90 nM)
How it was run: as §1

[9] = test system: RARa homodimer (NR concentration 270 nM)
How it was run: as §1

[10] = test system: RARb:RXRa (NR concentration 270 nM, RXRa partner concentration 90 nM)
How it was run: as §1

[11] = test system: RARb homodimer (NR concentration 270 nM)
How it was run: as §1

[12] = test system: RARg:RXRa (NR concentration 270 nM, RXRa partner concentration 90 nM)
How it was run: as §1

[13] = test system: RARg homodimer (NR concentration 270 nM)
How it was run: as §1

[14] = test system: RXRa DBDmut IVT, anti-RXR (DBD mutation: RXRa K156A/R161A, NR concentration 90 nM)
How it was run: as §1

[15] = test system: RXRa homodimer (NR concentration 180 nM)
How it was run: as §1

[16] = test system: THRa:RXRa (NR concentration 90 nM, RXRa partner concentration 90 nM)
How it was run: as §1

[17] = test system: THRa homodimer (NR concentration 90 nM)
How it was run: as §1

[18] = test system: VDR:RXRa (NR concentration 270 nM, RXRa partner concentration 90 nM)
How it was run: as §1

[19] = test system: VDR homodimer (NR concentration 270 nM)
How it was run: as §1

Sequence | PBM binding z-score [1] | PBM binding z-score [2] | PBM binding z-score [3] | PBM binding z-score [4] | PBM binding z-score [5] | PBM binding z-score [6] | PBM binding z-score [7] | PBM binding z-score [8] | PBM binding z-score [9] | PBM binding z-score [10] | PBM binding z-score [11] | PBM binding z-score [12] | PBM binding z-score [13] | PBM binding z-score [14] | PBM binding z-score [15] | PBM binding z-score [16] | PBM binding z-score [17] | PBM binding z-score [18] | PBM binding z-score [19]
AGAATGAGGTTAAGACCAGGGAAACAGAATACAT | 2.74 | 2.42 | 1.4 | 1.16 | 0.773 | 1.03 | 0.319 | 1.92 | 0.687 | 1.85 | 1.01 | 1.97 | 1.33 | 0.973 | 2.47 | 2.48 | 0.691 | 1.03 | 0.514
CGTCAAAGTTCAAGGTAACGTCACAGAAAGCAGC | 0.574 | 2.31 | 1.5 | 0.322 | 2.9 | 4.33 | 2.43 | 3.98 | 1.32 | 5.18 | 4.13 | 5.4 | 6.15 | 4.55 | 4.78 | 3.12 | 1.48 | 3.96 | 3.12
ATCTGTAGGTTACATCCGGGTCATTCAGGCTATG | 3.84 | 4.04 | 1.35 | 1.89 | 1.96 | 3.52 | 1.9 | 3.18 | 0.982 | 2.34 | 3 | 3.79 | 2.18 | 1.17 | 3.04 | 3.81 | 2.84 | 4.16 | 2.67
CAAACTAGGTCACCGGAAGGTGAAAGTCCGCATG | 8.74 | 8.89 | 2.99 | 0.925 | 4.64 | 2.98 | 0.142 | 4.74 | 0.555 | 4.54 | 4.38 | 6.41 | 5.87 | 1.3 | 4.7 | 4.01 | 2.37 | 3.4 | 0.904
TCTCGGAGTACACGAAAGGTCAGAGCTCGACATC | 1.42 | 1.77 | 0.689 | 0.21 | 1.29 | 4 | -0.3 | 4.04 | -0.148 | 3.79 | 4.24 | 3.91 | 3.72 | 1.14 | 3.87 | 3.02 | 0.15 | 3.41 | 0.908
CCTACTAGGTCATGGTCAGCTAATCTACAGTATG | 7.3 | 7.42 | 2.12 | 1.91 | 2.59 | 1.5 | 0.291 | 2.45 | 0.932 | 3.92 | 3.34 | 3.79 | 4.21 | 1.37 | 2.66 | 2.87 | 1.53 | 1.8 | 0.776
TCGAGTAGGTTAGCCGGGGCATTCAGCCAACATA | 1.95 | 1.45 | -0.971 | -1.01 | -0.00962 | 0.241 | -0.374 | 0.484 | -0.48 | 0.608 | 0.49 | 0.0604 | -0.231 | 0.227 | 0.332 | 1.17 | -0.114 | 2.46 | -0.000725
TCTTGTATATCAACAGGAGGTTAAGAAAGATCGA | 1.71 | 0.652 | 1.56 | 1.04 | 0.679 | 1.2 | 0.265 | 1.32 | 0.86 | 0.806 | 0.861 | 0.722 | 0.592 | 0.943 | 1.25 | 1.18 | 0.039 | 1.28 | 0.491
CCTCCTGGGCCATCAGGTCATTGATATCAACGTT | 0.202 | 1.81 | -1.18 | -0.736 | 0.643 | 1.34 | 0.852 | 2.16 | -0.969 | 1.99 | 2.47 | 1.98 | 1.71 | -0.401 | 1.15 | 3.04 | 3.09 | 1.76 | 1.18
TAGCCTTGGTCATTGGGCCAGTATAGTACGCATC | -0.486 | 0.545 | -0.509 | -0.603 | -0.625 | -0.515 | -0.596 | -0.324 | -0.586 | 0.69 | 0.501 | 0.238 | 0.477 | -0.637 | 0.0749 | -0.206 | -0.231 | -0.419 | -0.72
CCAGACAGGTGAAAGGTAACGCAGTCTGGTACGC | 2.46 | 3.24 | -0.31 | 0.017 | 1.67 | 0.869 | -0.124 | 2.01 | 0.457 | 1.47 | 1.03 | 1.46 | 0.723 | -0.16 | 2.42 | 1.08 | -0.07 | 0.77 | -0.146
GCTGCTAGGTCAACTGATGGTCAGCGAAAGCTCG | 4.56 | 4.1 | 0.329 | -0.0247 | 1.64 | 1.7 | -0.425 | 2.98 | 0.244 | 4.37 | 3.66 | 5.35 | 5.22 | 1.57 | 3.2 | 2.98 | 0.857 | – | 0.0996
GCTAGTTGGTCAGTAAGAGGTCACACACCGGTCG | 0.963 | 2.75 | 0.167 | 0.349 | 2.96 | 4.78 | 1.57 | 5.53 | 2.06 | 3.73 | 4.7 | 4.94 | 3.87 | 0.674 | 4.5 | 3.58 | 2.63 | 4.12 | 3.38
AGTCAAAGTTCACTAGATAACGTAAGATTCAGCT | 0.283 | 2.53 | 1.22 | 1.17 | 2.06 | 3.77 | 3.07 | 2.89 | 1.09 | 4.66 | 3.55 | 4.97 | 5.79 | 3.76 | 3.84 | 1.46 | -0.386 | – | 3.35
ATCGATAGGTCGAAGGTGAGTATACCCACCCGAA | -0.27 | 1.54 | 0.544 | -0.0222 | 0.323 | 0.78 | 0.0246 | 2.02 | -0.0833 | 1.76 | 0.922 | 2.06 | 1.56 | -0.262 | 2.36 | 0.837 | -0.266 | – | -0.3
